# Shown is part of a subset that was picked to be rich in hits.
# Pf Dd2 inh: inhibitors of Plasmodium falciparum Dd2 growth; AID 1347417; P. falciparum Dd2 growth, SYBR Green, 72 h; 4.3% of 120,000 active; Potency, µM (highest dose often 28.9 µM), usual class: inhibitors; active = well fitted inhibition curve with a large enough effect; note: nearly all actives have a fitted effect of over 65% in size
#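 Readout: SYBR Green fluorescence, 485 nm excitation, 535 nm emission, after ~16 h lysis at 37C. Before that, Dd2-infected red cells (2.5% hematocrit) grew 72 h with compound, 29 uM top final concentration.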
# A number is an active result; 0 = inactive; [ ] = another dose, or the depositor's remark.
SMILES,Pf Dd2 inh
O=C(c1ccccc1F)N1CCC2(CC1)C(=NC1CCCC1)NC(=O)N2c1cc(F)cc(F)c1,0
c1nc(-c2cc(NC3CCNCC3)nc3[nH]ccc23)c2sccc2n1,0
COc1cccc(CNC(=O)Cn2nc3n(c2=O)CCCC3)c1OC,0
O=C(NC1CCC1)C1=NO[C@@H]2CN(CCc3ccccc3)C[C@H]12,0
O=S(=O)(c1cccc(Cl)c1)c1nnn2c1nc(NCc1ccc3c(c1)OCO3)c1sccc12,0
CCN1CCN(c2cc(C)c3cc(NC(=O)/C=C/c4ccc(C)cc4)ccc3n2)CC1,1.1µM
COc1ccc(-c2noc(-c3nc(-c4cccnc4)no3)n2)cc1OC,0
CC(=O)c1cc(CN2CCC(c3nnc4n3CCCCC4)CC2)n(C)c1,0
CO[C@H]1[C@H](NC(=O)c2ccccc2)c2ccccc2C12CCNCC2,0
Cc1ccc(C(=O)N2CC(c3nnc(-c4ccncc4)o3)C3(CCOCC3)C2)c(C)c1 (configuration not stated),0
Cc1ccc(Cl)cc1NC(=O)c1ccc(-c2nc(CSc3ccccc3)c(C)o2)cc1,0
Cc1ccc(CN2CCN(c3ncncn3)CC2=O)cc1,0
CC(C(=O)NCC1CC1)N1C(=O)COc2ccc(C(=O)COc3cccc(Cl)c3)cc21 (configuration not stated),0
CN(C)CCNC(=O)c1nc(-c2ccccc2)cc2[nH]ccc12,0
CN1CC(=O)N(C2CCCNC2)Cc2c(NCCCN3CCCCC3)ncnc21 (configuration not stated),0
O=C(N[C@@H]1CNCCC[C@H]1O)c1ccc(OCCN2CCOCC2)cc1,0
COCC1CN(S(=O)(=O)c2cccnc2)CC12CCOCC2 (configuration not stated),0
CCCNC(=O)N1CC(Oc2cccc(-c3nc(-c4ccccc4)no3)c2)C1,2µM
Cc1ccc(NC(=O)N2CCC3(CC2)C(=O)N(CC(=O)N2CCCC2)CN3c2ccccc2)cc1,7.1µM
COc1cc(F)ccc1-c1ccnc2ncnn12,0
CCC(C)C(=O)N1CCc2c(c(C(=O)O)nn2CCCc2ccccc2)C1 (configuration not stated),0
Cc1ccc(C(C)C)c(OCC(=O)Nc2nc3c(s2)CCCC3)c1,0
COc1cccc(NC(=O)CCC2CCN(C(=O)c3cc4ccccc4cn3)CC2)c1,0
CC(=O)N1CCc2c(sc(NC(=O)CSc3ccccc3)c2-c2nc3ccccc3s2)C1,2µM
CC1(C)[C@H](Cc2cc(CCO)on2)C[C@@H]1NCc1ccco1,0
SMILES,Pf Dd2 inh
O=C(COc1ccc(-c2nnc3n2CCCC3)cc1)Nc1ccccc1,7.9µM
C[C@@H]1CN(c2ccc(C#N)cn2)C[C@@]1(O)C1CC1,0
O=C1CC(c2ccccc2)N(C(=O)CNC(=O)NC2CCCCC2)CCCCCN1 (configuration not stated),0
CCN(C(=O)CCC(=O)N1CCC(C)(c2noc(-c3ccccn3)n2)CC1)c1ccccc1,0
CCOC(=O)c1c(C)[nH]c(C)c1S(=O)(=O)NCC(=O)N1CCN(c2ccccc2F)CC1,0
NS(=O)(=O)c1ccc(CNc2nccc(-c3cccnc3)n2)cc1,0
Cc1nc(NC(C)c2nc(-c3cccnc3)no2)c2cccnc2n1 (configuration not stated),3.5µM
COc1cccc(CN2C[C@@H](CO)[C@H](C(=O)NC3CC3)C2)c1OC,0
COc1ccc(N2CCN(C(=O)c3c(C)nn(-c4ccc(F)cc4)c3-n3cccc3)CC2)cc1,0
COc1ccc(C(=O)N2[C@@H]3CC[C@H]2CC(NC(=O)c2ccc(F)cc2)C3)cc1OC (some centres not stated),0
CCc1cc(C(=O)N2CC[C@@H]3[C@@H](CCC(=O)N3CCc3cnc[nH]3)C2)n[nH]1,0
COc1ccc2c(CNC3CCCCCC3)c(C(=O)O)n(Cc3cccc(F)c3)c2c1,0
O=C(c1ccc(C(F)(F)F)cc1)N1CCC(N2CCCOC2=O)CC1,0
Cc1ccc(-c2nc3ccc(Cl)cn3c2Nc2ccc3c(c2)OCCO3)s1,0
CC(C)C[C@@H]1N[C@H](C(=O)NCc2ccccc2)Cc2c[nH]c3cccc1c23,0
CCCNC(=O)c1c(NC(=O)c2ccc(C)cc2)sc2c1CCCCC2,0
CCNC(=O)NC[C@H]1O[C@H](Cc2cc(C(C)(C)C)on2)CC[C@@H]1O,0
Cc1cc(C)n(CCC(=O)NCC23CCCC=C2N(CC2CC2)C(=O)CC3)n1 (configuration not stated),0
CN1CCCC(CNc2ncc(C(C)(C)C(=O)O)c(N3CCOCC3)n2)C1 (configuration not stated),0
CCOC(=O)c1ccc(NC(=O)C(CC)Sc2nncn3c2cc2oc(C)cc23)cc1 (configuration not stated),10µM
CC(=O)N(Cc1cccnc1)c1nc2c(C)c(C)ccc2s1,0
CC(=O)N1CCC(N(CCCOC(C)C)C(=O)Nc2ccc(C)c(C)c2)CC1,0
CC(C)c1noc(-c2cn(C3CCN(C(=O)c4ccc(F)c(F)c4)CC3)nn2)n1,0
Cc1nn(CC(=O)NC2CC(c3nnc(CN(C)C)n3C)C2)c(C)c1Cl (configuration not stated),0
c1ccc(-c2cnc([C@@H]3COCCN3Cc3cccnc3)[nH]2)cc1,0
SMILES,Pf Dd2 inh
CNC(=O)N1CCC(c2nc(CCOc3ccc(F)cc3)no2)C1 (configuration not stated),0
O=C(C1CCC1)N1CC(Oc2ccccc2-c2nc(-c3cnccn3)no2)C1,10µM
COc1ccc(-c2nc3sc(CCNC(=O)c4ccc(Br)o4)c(C)n3n2)cc1,8.91µM
Cc1ccc(CN2C(=O)OC(c3cccc(NC(=O)c4cccs4)c3)C2C(=O)NCC(C)C)cc1 (configuration not stated),0
Cc1cc(C)n(CCc2nc3c4ccccc4nc(N4CCN(c5ccccc5F)CC4)n3n2)n1,0
CC1=C(C(=O)OCC2CCCCC2)C(c2cccc(Cl)c2Cl)CC(=O)N1 (configuration not stated),0
O=C(COc1ccccc1)N1CCC(N2CC3CC(C2)[C@H]2CCCC(=O)N2C3)CC1 (some centres not stated),0
CCOC(=O)c1nc(Nc2ccc(C(=O)OC(C)C)cc2)c2ccccc2n1,3.2µM
Cc1ccc(NC(=O)N2C[C@@H](F)C[C@H]2C(=O)N2CCc3ccccc3C2)c(C)c1,0
COc1ccccc1-c1cc(C(=O)N2CCCC2)nn2cccc12,0
Cc1ccc(NC(=O)C2CCCN(S(=O)(=O)c3cccc4cccnc34)C2)cc1Cl (configuration not stated),0
O=C(c1nc(-c2cccc(C(F)(F)F)c2)c2ccccn12)N1CCN(c2ncccn2)CC1,0
COc1ccc(-c2nc3cc(C)ccc3cc2CN2CCN(C)C(CCO)C2)cc1 (configuration not stated),10µM
COC1CN(c2cccc(F)c2)C12CCN(C(=O)c1ccncc1)CC2 (configuration not stated),0
O=S(=O)(c1ccccc1)c1nnn2c1nc(NC1CC1)c1ccccc12,0
Cc1ccc(NC(=O)c2nc(S(C)(=O)=O)ncc2N(Cc2ccco2)Cc2cccs2)c(C)c1,0
COc1ccc([N+](=O)[O-])cc1NC(c1nnc(-c2ccccc2)o1)c1ccccc1F (configuration not stated),13µM
O=C(NCCOc1ccccc1)c1nc2c(o1)CCN(Cc1cccs1)CC2,0

# Assay outcomes deposited in PubChem by National Center for Advancing Translational Sciences (NCATS).
